# “And” between values parts separate entries of the source, which are not always exact repeats. Identical values can stand only once. This is part of a sample that, as a whole, favours compounds with a hit. Of some 83,000 tested, about 20% had one in any assay.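 Interpretation: 100, growth as untreated; towards 0, rising growth inhibition; 0, no net growth; 0 to -100, cell death. Compounds scoring below 10 were considered active.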 The source made the active and inactive calls.
# Test system: SN12C renal
# Assay: NCI-60 one-dose screen, 48 h (100 = growth as untreated, 0 = no growth, -100 = all killed)
# Settings: 10 µM unless noted
row,SMILES,growth
1,CC[C@@]1(O)C[C@H](OC2CC(N(C)C)C(O)C(C)O2)c2c(O)c3c(c(O)c2[C@H]1OC1CC(N(C)C)C(O)C(C)O1)C(=O)c1cccc(O)c1C3=O (stereo partly specified),11.4% (inactive)
2,COC1CC(CC2CCC(C)C(C(C)C(=O)O)O2)OC2(OC(C)(C3CCC(C)(C4OC(C5OC(O)(CO)C(C)CC5C)CC4C)O3)CC2C)C1C (stereo unspecified),17.1% (inactive)
3,CCC(=O)OC1CCn2c1nc1c2C(=O)C(C)=C(N2CC2)C1=O (stereo unspecified),-43.9% (active)
4,CO[C@H](/C(C)=C/C=C/C(C)=C/c1coc(C)n1)[C@H](C)[C@H]1C[C@@H](O)[C@@]2(C)O[C@H]2/C=C/[C@@H](C)[C@@H]2C[C@@H](CC(=O)O2)C[C@H]2O[C@@H]2C(=O)O1,48.7% (inactive)
5,CC1=C(CO)C2=C(C)C3(CC3)[C@@](C)(O)C(=O)C2=C1,20.5% (inactive)
6,COC1=C(C)C(=O)C2=C(C1=O)C(CO)N1C(C#N)C3CC4C(C1C2N1CCOC41)N3C (stereo unspecified),19.8% (inactive)
7,CC[n+]1c(-c2ccccc2)c2cc(N)ccc2c2ccc(N)cc21,-16.5% (active)
8,CN1CCN(c2ccc([N+](=O)[O-])c3no[n+]([O-])c23)CC1,-63.9% (active)
9,COc1cccc2c1cc([N+](=O)[O-])c1c(C(=O)O)cc3c(c12)OCO3,65.1% (inactive) and 113% (inactive)
10,CCOC(=O)C(NC(=O)C(Cc1ccc(N(CCCl)CCCl)cc1)NC(C)=O)C(C)C (stereo unspecified),76.2% (inactive)
11,C[C@]12CC[C@H](O)CC1=CC[C@@H]1[C@@H]2CC[C@]2(C)C(=O)CC[C@@H]12,106% (inactive)

# — PubChem BioAssay (NCI)
